DT40 TDP1 CPT: growth inhibition of DT40 Tdp1-/-;hTDP1 cells with camptothecin (screen for TDP1 inhibitors); chicken DT40 Tdp1-/-;hTDP1 cells + 20 nM CPT, ATP luminescence, 48 h; Potency, µM (doses to about 46.2 µM), inactives show at the highest dose activity change, negative = growth inhibition, hits mostly inhibitors; 420,000 tested, 12% active; note: potency is the fitted concentration of half-maximal effect; nearly all actives have a fitted effect of over 55% in size
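Chicken DT40 Tdp1-/- cells stably complemented with human TDP1 were seeded at 400 cells/well in medium containing 20 nM camptothecin, exposed to pin-transferred compounds, and grown at 37 °C for at least 48 hr. Viability was read as ATP luminescence.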
DT40 TDP1 no CPT: qHTS for Inhibitors of human tyrosyl-DNA phosphodiesterase 1 (TDP1): qHTS in cells in absence of CPT | DT40 Tdp1-/- hTDP1 cells, no CPT, ATP luminescence, 48 h | 420,000 tested, 15% active | AID 686978, 2013 | Potency, µM (titrated, usually from 46.2 µM), for inactives: top-dose activity change, negative = growth inhibition, usual class: inhibitors; note: potency is the fitted concentration of half-maximal effect; nearly all actives have a fitted effect of over 55% in size
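Growth kinetics read by CellTiter-Glo luminescence after ≥48 hr at 37 °C. Cells: DT40 Tdp1-/- stably carrying human TDP1, 400 per well, compound exposure in the absence of CPT (DMSO vehicle).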
HT1080 IDH1KD tx: kills HT-1080 cells with IDH1 knockdown; Potency, µM (series often up to 46.1 µM), without a hit: top-dose activity, negative = toxicity, hits mostly cytotoxic; 360,000 tested, 2% active; HT-1080 IDH1 knockdown viability, ATP luminescence, 48 h; AID 686971;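 note: potency is the fitted concentration of half-maximal effect; 0% = DMSO wells and -100% = cell-free medium wells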
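Luminescent ATP read-out (CellTiter-Glo, 10 min at room temperature) after 48 h compound exposure at 37 °C gave viability of IDH1-knockdown HT-1080 cells. Activity was normalised to DMSO and cell-free wells, then fitted as concentration-response curves.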
IL1B secr inh: inhibitors of inflammasome signaling (IL-1 beta secretion). AID 743279. 360,000 tested, 4.7% active. THP-1 LPS/ATP IL-1B secretion, AlphaLISA, 16 h; stronger effect = lower value. activity change, % at 57.5 µM; in the data active = activity change below about -50%; inconclusive = mostly about -30% to -49%
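THP-1 cells pretreated 1 hr with compounds (up to 57.5 uM final), then stimulated with LPS (250 ng/mL final) plus ATP (1.25 mM final); secreted IL-1B measured by AlphaLISA after 16 hr, decreased signal indicating inhibition.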
HT1080NT lethal: kills 2HG-producing HT-1080-NT fibrosarcoma cells; 360,000 tested, 1.6% active; Potency, µM (titrated, usually from 46.1 µM), inactives show at the highest dose activity, negative = less viability, most hits filed as cytotoxic; AID 686970; HT-1080-NT fibrosarcoma viability, CellTiter-Glo ATP luminescence, 48 h;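 note: NT is the 2HG producing partner of a matched IDH1 knockdown line; potency is the fitted concentration of half-maximal effect; 0% = DMSO-treated cells and -100% = media-only wells without cells; nearly all actives have a fitted effect of over 55% in size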
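750 cells/well, RPMI + 5% FBS; 2 h settle, compound pin-transfer, 48 h at 37 degrees C. CellTiter-Glo 10 min RT, luminescence. Normalized to DMSO and media-only wells.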
Numbers without * were called inactive; u = inconclusive; x = no result shown; [ ] = dose if it differs, or a comment. Shown are actives, neighbours in structure and some others; about 19% of the full set was active somewhere. Unless noted, calls come from the whole dose curve; as a rule, active = well fitted curve in the direction sought with a large enough effect; inconclusive = small, poorly fitted or top-dose-only effect, or another doubt; inactive = no such curve, though single readings can be large; an effect the other way counts as inactive or inconclusive. Unless noted, % is set by controls: 0 for no effect and ±100 for the full control effect.

SMILES	DT40 TDP1 CPT	DT40 TDP1 no CPT	HT1080 IDH1KD tx	IL1B secr inh	HT1080NT lethal
O=C(Nc1ccc(-c2nc3ccc(NC(=O)c4cccs4)cc3[nH]2)cc1)c1cccs1	1.64µM*	1.64µM*	x	-22.8	x
CN(C)c1ccc(-c2ccnc3c2CC(C)(C(=O)NCc2ccccc2)O3)cc1 (configuration not stated)	2.91µM*	5.17µM*	u	45.6	u
O=C(O)CCCn1ccc2cc(S(=O)(=O)N3CCCC3)ccc21	-13.6%	27.5%	-2.7%	28.8	-8.7%
Cc1nnc(NC(=O)CSc2nc3c(c(=O)n(C)c(=O)n3C)n2C(C)C)s1	-1.1%	-20.1%	20.3%	53.8	4.4%
Cc1ccc(S(=O)(=O)Nc2cccc(-c3ccc(N4CCCCCC4)nn3)c2)cc1	u	u	-4.0%	-18.3	u
CC(=O)N1CCc2cc(S(=O)(=O)C(C)CC(=O)Nc3ccc(OC(F)(F)F)cc3)ccc21 (configuration not stated)	20.6µM*	u	-18.0%	20.2	-8.5%
CCOC(=O)N1CCN(C(=O)c2ccc(NC(=O)c3ccc(C)cc3)cc2)CC1	-87.5%	-89.6%	6.1%	-16.5	-0.2%
Cc1ccc(S(=O)(=O)/N=C2\C=C(NS(=O)(=O)c3ccccc3)C(=O)c3ccccc32)c(C)c1	14.6µM*	u	-6.8%	15.6	-13.7%
CCOc1ccc2oc(=O)cc(CN3CCN(C(=O)c4ccc(OC)c(OC)c4)CC3)c2c1	-19.0%	u	x	x	x
Cc1cc(C)nc(-n2nc(C)c(Br)c2Nc2ccc(Br)cc2)n1	u	u	-17.5%	u	-7.3%
CCOC(=O)c1sc(NC(=O)C(CC)OC(=O)c2ccco2)nc1C (configuration not stated)	-11.3%	-16.5%	2.1%	-83.7*	-4.1%
COc1cc(OC)c2c(-c3cccc(-c4ccc(C#N)cc4)c3)cc(=O)oc2c1	2.06µM*	4.11µM*	-19.3%	57.7	u
CN1CCN(S(=O)(=O)c2cccc(C(=O)Nc3cc(Cl)ccc3N3CCOCC3)c2)CC1	-10.8%	-29.2%	-9.3%	-19.5	-2.8%
Cc1ccc(-c2nnc(N3CCN(C(=O)CSc4ncn[nH]4)CC3)c3ccccc23)cc1	16.4µM*	u	u	u	-0.9%
Cc1cccc(NC(=O)CSc2nccn2-c2cccc(Cl)c2)c1C	20.6µM*	u	x	x	x
COc1ccc2sc(N3C(=O)C4CC=C(C)CC4C3=O)nc2c1 (configuration not stated)	0.9%	-0.1%	0.7%	-5.3	-0.9%
CC1CC(C)CN(C(=O)c2ccccc2Nc2ccc(SC(F)F)cc2)C1 (configuration not stated)	-24.3%	-16.9%	-14.5%	-9.9	-2.5%
CCN1CCC2(CC1)Oc1c(OC)cccc1C1CC(c3cccnc3)=NN12 (configuration not stated)	-23.7%	-27.3%	3.3%	-9.7	5.3%
O=C(CSc1nnnn1C1CCCCC1)NCc1cccs1	-21.1%	u	0.0%	-3.5	2.1%
C=CCn1c(SCC(=O)N2CC(=O)Nc3ccccc32)nc2scc(-c3cccs3)c2c1=O	u	18.4µM*	-6.5%	-22.3	-16.9%
CC1(C)COCN1S(=O)(=O)c1ccc(C(=O)Nc2nnc(-c3ccc(Cl)s3)o2)cc1	3.98µM*	4.47µM*	2.82µM*	60.7	u
CN1C(C(=O)NCc2ccco2)CC2Cn3c(nc4cc(Cl)c(Cl)cc43)C21 (configuration not stated)	-1.9%	-17.0%	-1.7%	-9.4	-4.8%
NC(=O)C1CC(=O)N(c2ccc(OCc3c(Cl)cccc3Cl)cc2)C1 (configuration not stated)	-5.1%	-22.5%	-4.1%	-14.5	-5.8%
COc1ccc(NC(=O)N2CCC(C(=O)c3ccc4c(c3)OCCO4)CC2)cc1	-20.4%	u	-19.1%	-14.3	-5.9%
COc1ccc2sc(-c3ccc(N(C)C)cc3)c(C#Cc3cncn3C)c2c1	5.8µM*	5.8µM*	25.9µM*	-5.6	25.9µM*
SMILES	DT40 TDP1 CPT	DT40 TDP1 no CPT	HT1080 IDH1KD tx	IL1B secr inh	HT1080NT lethal
CC(C)Sc1nc2[nH]ncc2c(=O)[nH]1	-2.0%	1.6%	-13.8%	0.0	11.4%
COc1ccc(OCC(=O)NCc2ccc3c(c2)CCN3C(=O)c2cccc(C)c2)cc1	1.84µM*	1.84µM*	x	x	x
CCCS(=O)(=O)N1CCC(C(=O)Oc2ccc(OC)cc2)CC1	18.1%	-12.5%	u	29.1	u
COCCNC(=O)c1cn(C2CCN(C3CCCC3)CC2)nn1	0.4%[9.04 µM]	5.6%	x	x	x
O=C(c1cc(Br)c(Br)s1)N1CCN(c2ccccn2)CC1	u	u	-17.4%	0.0	-5.2%
COc1cc(S(=O)(=O)NC(Cc2c[nH]c3ccccc23)C(=O)O)ccc1NC(C)=O (configuration not stated)	3.2%	-8.0%	15.0%	19.8	12.3%
O=S(=O)(NC(=S)NC1CCCCC1)c1ccccc1	-4.2%	1.3%	-18.3%	18.0	-9.3%
CCOc1ccc(-c2cc(C(=O)NCCOC)[nH]n2)c(C)c1	-18.2%	-14.7%	6.5%	18.1	21.4%
CC(Sc1ccccc1)C(=O)NCCc1ccccc1 (configuration not stated)	-7.1%	-24.2%	8.8%	-1.6	6.4%
Cc1cc(Br)cn2c(Cc3cccc(Cl)c3)c(-c3cccc(Cl)c3)nc12	u	25.9µM*	-0.8%	9.1	-5.2%
O=C(Nc1ccc2oc(-c3ccccc3)nc2c1)c1ccncc1	16.4µM*	11.6µM*	-18.9%	-5.5	-10.8%
COc1cccc(C(=O)Nc2ccccc2-c2ccccc2)c1	-26.8%	u	-3.6%	-21.5	-4.1%
CCN1CCSc2ccc(C(=O)NC(C)c3ccccc3)cc21 (configuration not stated)	18.4µM*	23.1µM*	x	x	x
COc1ccccc1C1CCN(C(=O)c2cnn(-c3ccccc3)c2C)CC1	20.6µM*	14.6µM*	-7.1%	-6.8	-0.6%
Cc1ccc([N+](=O)[O-])c(C)[n+]1C	u	u	-10.5%	20.3	2.1%
CCc1ccc(NC(=O)c2cc(S(=O)(=O)N3CCCC3)ccc2F)cc1	14.6µM*	11.6µM*	-28.5%	-20.7	-11.1%
Cc1ccc(-c2cc(C(=O)N(Cc3ccc(C(C)(C)C)cc3)Cc3ccco3)no2)cc1	18.4µM*	13µM*	x	x	x
COc1ccc(/C=C/CN2CCN(Cc3ccccc3)C(CCO)C2)cc1 (configuration not stated)	-6.9%	-22.2%	-16.9%	-8.2	-3.4%
COc1ccccc1-c1ccc2ncnc(N3CCN(C)CC3)c2c1	9.2µM*	7.31µM*	x	x	x
CC(NC(=O)c1ccc2c(c1)CCN2S(=O)(=O)c1ccc(Cl)cc1)c1ccccc1 (configuration not stated)	11.6µM*	u	x	x	x
Cc1ccc(CNC(=O)c2nnn(CC(=O)Nc3cccc(C)c3C)c2N)cc1	14.0%	1.9%	-3.0%	24.0	u
COc1ccc(Oc2ncc3nc(CCc4ccccc4)c(=O)n(C)c3n2)cc1	-4.6%	-27.2%	x	x	x
